Data: the supplement of paper PMC10121225
Structures can show the parent of a compound that is named as a salt.

test system: hN + hpA co-culture (H1 iNGN2 human neurons + human primary astrocytes); assay: presynaptic density (SYNAPSIN1 puncta per MAP2 neurite area), Z-score vs DMSO controls; higher = more presynaptic puncta (synapse-promoting); conditions: 3 µM; 72 h
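Note: immunostained co-cultures imaged by high-content microscopy, Z-score per plate against mean and SD of 0.1% DMSO wells, compounds added on differentiation day 18, analysed day 21.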

| Compound | presynaptic density (Z-score) |
| --- | --- |
| Cn1cnc2c(F)c(Nc3ccc(Br)cc3Cl)c(C(=O)NOCCO)cc21 | 0.953 |
| OCCn1cc(-c2cnc3nnn(Cc4ccc5ncccc5c4)c3n2)cn1 | -0.173 |
| CC1=C(/C=C/C(C)=C/C=C/C(C)=C\C(=O)O)C(C)(C)CCC1 [Isotretinoin] | -2.56 |
| CC(C)CCN1c2nc(Nc3cc(F)c(O)c(F)c3)ncc2N(C)C(=O)C1C (centres undefined) | 2.11 |
| CCOC(=O)NCCCC(=O)NCCc1ccccc1 | -0.656 |
| CCOC(=O)c1ccc(N2NC(=O)C(=Cc3ccc([N+](=O)[O-])o3)C2=O)cc1 | 0.0787 |
| S=C=Nc1cccc(NC(=S)NCCCCNC(=S)Nc2cccc(N=C=S)c2)c1 | 0.95 |
| CC[C@H](C)C(=O)O[C@H]1C[C@@H](C)C=C2C=C[C@H](C)[C@H](CC[C@@H]3C[C@@H](O)CC(=O)O3)[C@H]21 | 1.56 |
| Cc1ccc(NC(=O)C2(c3ccc4c(c3)OC(F)(F)O4)CC2)nc1-c1cccc(C(=O)O)c1 [VX-809 (Lumacaftor)] | -0.6 |
| C=CCn1c(=O)c2cnc(Nc3ccc(N4CCN(C)CC4)cc3)nc2n1-c1cccc(C(C)(C)O)n1 | 1.16 |
| CCCC(=O)Nc1cccc(NC(=O)c2ccccc2Br)c1 | -0.374 |
| CCN(CC)C(=O)/C(C#N)=C/c1cc(O)c(O)c([N+](=O)[O-])c1 [Entacapone] | 0.44 |
| CN[C@@H](C)C(=O)N[C@H](C(=O)N1CCC[C@H]1C(=O)Nc1snnc1-c1ccccc1)C1CCCCC1 | -0.107 |
| O=C1NC(=O)C(c2ccccc2[N+](=O)[O-])=C1Nc1ccc(O)c(Cl)c1 | -0.662 |
| COc1c(O)cc2c(c1O)[C@@H]1O[C@H](CO)[C@@H](O)[C@H](O)[C@H]1OC2=O | 0.361 |
| CC(C)C[C@H](NC(=O)[C@H](Cc1ccccc1)NC(=O)c1cnccn1)B(O)O [Bortezomib (PS-341)] | -3.27 |
| CN1C(=O)C(Cc2c[nH]c3ccccc23)NC1=S (centres undefined) [5-(1H-Indol-3-ylmethyl)-3-methyl-2-thioxo-4-imidazolidinone] | -0.458 |
| Nc1cccc(-c2cc3c(Oc4cccc(O)c4)ncnc3[nH]2)c1 | 0.148 |
| COc1ccc2cc([C@H](C)C(=O)O)ccc2c1 [Naproxen] | -1.04 |
| Cc1cccc(CC(=O)N2CCc3c2ccc(-c2cn(C)c4ncnc(N)c24)c3F)n1 | -0.752 |

| Compound | presynaptic density (Z-score) |
| --- | --- |
| Cc1cc(C(N)=O)ccc1-n1c(CCC(=O)O)ccc1-c1ccc(-n2ccnc2)cc1 | -0.771 |
| CCOc1nc2cccc(C(=O)O)c2n1Cc1ccc(-c2ccccc2-c2nnn[nH]2)cc1 [Candesartan] | 0.323 |
| COc1cc2ncnc(Nc3ccc(Cl)cc3F)c2cc1OC | -0.982 |
| CC(C)NCC(O)COc1ccc(COCCOC(C)C)cc1 (racemic) | -0.749 |
| Cc1c(NC(=O)c2ccc(C(C)(C)C)cc2)cccc1-c1cn(C)c(=O)c(Nc2ccc(C(=O)N3CCOCC3)cc2)n1 | 0.702 |
| C=C1C(=O)OC2C=C(C)CCC=C(C)CCC12 (centres undefined) | 0.309 |
| OC(CC1c2ccccc2-c2cncn21)C1CCCCC1 (centres undefined) | 0.156 |
| Cc1cc(Nc2cc(CN3CCOCC3)c3nc(C)c(Cc4ccc(Cl)cc4F)n3n2)n[nH]1 | -1.8 |
| C/C(=C\C(=O)Nc1ccccc1C(=O)O)c1ccc2ccccc2c1 | -1.34 |
| O=C(Nc1cc(C(F)(F)F)cc(C(F)(F)F)c1)c1cc(Cl)ccc1O | -3.05 |
| COc1cc(OC)c(NC(=O)Nc2cc(C)on2)cc1Cl | -0.694 |
| CCc1c2c(nc3ccc(OC(=O)N4CCC(N5CCCCC5)CC4)cc13)-c1cc3c(c(=O)n1C2)COC(=O)C3(O)CC (centres undefined) [Irinotecan HCl Trihydrate_Selleck] | -0.772 |
| CC1(C)CCC(CN2CCN(c3ccc(C(=O)NS(=O)(=O)c4ccc(NCC5CCOCC5)c([N+](=O)[O-])c4)c(Oc4cnc5[nH]ccc5c4)c3)CC2)=C(c2ccc(Cl)cc2)C1 | -1.11 |
| Cc1c(Cc2ccc3ccccc3n2)c2cc(F)ccc2n1CC(=O)O | -1.02 |
| C[C@]12C=CC(=O)N[C@@H]1CC[C@@H]1[C@@H]2CC[C@]2(C)[C@@H](C(=O)Nc3cc(C(F)(F)F)ccc3C(F)(F)F)CC[C@@H]12 [Dutasteride] | -1.23 |
| O=C(Nc1ccccc1Br)N[C@@H]1CCN(c2ccc(C(F)(F)F)cn2)C1 | -1.47 |
| CC(C)c1c(C(=O)Nc2ccccc2)c(-c2ccccc2)c(-c2ccc(F)cc2)n1CC[C@@H](O)C[C@@H](O)CC(=O)O | -2.01 |
| CC(C)(C)n1nc(-c2ccc(Cl)cc2)c2c(N)ncnc21 | 0.793 |
| CC(C)(C)NC(=O)[C@H]1CC[C@H]2[C@@H]3CC[C@H]4NC(=O)C=C[C@]4(C)[C@H]3CC[C@]12C [Finasteride] | -0.206 |
